Results taken from the supplement of paper PMC6607015.
Counter-ions that a name gives are not always drawn.

tested on: HeLa MZ; experiment: whole-cell filipin (free cholesterol) integrated intensity, Z-score; higher = more cholesterol staining; details: compound concentration in added solution (µM; 5 µl added to 20 µl cells): 10; 18 h
In short: (§1)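 HeLa MZ or A431 cells were plated at 3,500 per well in 20 µl over 5 µl of 10 µM compound solution in duplicate 384-well imaging plates and fixed in 4% PFA after 18 h. Staining used the 6C4 anti-LBPA antibody, filipin, propidium iodide and CellTracker green, with four 20× images captured per well. MetaXpress segmentation measured integrated LBPA or filipin intensity per cell, across the whole cell or inside LBPA endosomes, and AcuityXpress normalised these into Z-scores.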

Compound	whole-cell filipin (z-score)
CCc1ccc(CCOc2ccc(CC3SC(=O)NC3=O)cc2)nc1 (configuration not stated) [Pioglitazone]	-0.748

tested on: A431; experiment: filipin (cholesterol) integrated intensity within LBPA endosomes, Z-score; higher = more cholesterol in LBPA endosomes; details: compound concentration in added solution (µM; 5 µl added to 20 µl cells): 10; 18 h
In short: as §1

Compound	filipin (z-score)
c1ccc2c(c1)CCCc1cc(NCCN3CCOCC3)nnc1-2	-0.491
CC(C)OC(=O)C(C)(C)Oc1ccc(C(=O)c2ccc(Cl)cc2)cc1 [Fenofibrate]	-0.435
CC(=O)N(CC(C)C(=O)O)c1c(I)cc(I)c(N)c1I (configuration not stated) [Iocetamic acid]	-0.262
CC(CN(C)C)CN1c2ccccc2Sc2ccccc21 (configuration not stated) [Trimeprazine tartrate]	2.12
CCOC(=O)[N-]c1c[n+](N2CCOCC2)no1 [Molsidomine]	-0.558
CCN(CC)CCNc1ccc(CO)c2sc3ccccc3c(=O)c12 [Hycanthone]	2.68
CCn1cc(C(=O)O)c(=O)c2cnc(N3CCNCC3)nc21 [Pipemidic acid]	-0.361
Nc1cc(N2CCCCC2)nc(N)[n+]1[O-] [Minoxidil]	-0.426
COc1cc2ncnc(Nc3ccc(F)c(Cl)c3)c2cc1OCCCN1CCOCC1 [Gefitinib]	2.49
O=c1[nH]cc(F)c(=O)[nH]1 [5-fluorouracil]	-0.862
CS(=O)(=O)c1ccc([C@@H](O)[C@@H](CF)NC(=O)C(Cl)Cl)cc1 [Florfenicol]	-0.528
COc1cc(C)c(/C=C/C(C)=C/C=C/C(C)=C/C(=O)O)c(C)c1C [Acitretin]	-0.413
Cc1cc(C(=O)NNCc2ccccc2)no1 [Isocarboxazid]	-0.553
CO[C@H]1/C=C/O[C@@]2(C)Oc3c(C)c(O)c4c(O)c(c(/C=N/N5CCN(C6CCCC6)CC5)c(O)c4c3C2=O)NC(=O)/C(C)=C\C=C\[C@H](C)[C@H](O)[C@@H](C)[C@@H](O)[C@@H](C)[C@H](OC(C)=O)[C@@H]1C [Rifapentine]	-0.461
CN(C)CC/C=C1/c2ccccc2COc2ccc(CC(=O)O)cc21 [Olopatadine hydrochloride]	-0.37
CCc1c2c(nc3ccc(OC(=O)N4CCC(N5CCCCC5)CC4)cc13)-c1cc3c(c(=O)n1C2)COC(=O)[C@]3(O)CC [Irinotecan Hydrochloride]	0.0471

Compound	filipin (z-score)
CCc1cccc(CC)c1NC(=O)CN(CC(=O)O)CC(=O)O [Etifenin]	-0.521
Nc1nc2n[nH]nc2c(=O)[nH]1 [Azaguanine-8]	-0.438
COC(=O)Nc1nc2cc(C(=O)c3ccc(F)cc3)ccc2[nH]1 [Flubendazol]	-0.305
CCCC1C(=O)N2C(N(C)C)=Nc3ccc(C)cc3N2C1=O (configuration not stated) [Azapropazone]	-0.348
COc1ccc([C@@H]2CC(=O)c3c(O)cc(O[C@@H]4O[C@H](CO[C@@H]5O[C@@H](C)[C@H](O)[C@@H](O)[C@H]5O)[C@@H](O)[C@H](O)[C@H]4O)cc3O2)cc1O [Hesperidin]	-0.447
O=C(CCCCCCC(=O)Nc1ccccc1)NO [Vorinostat]	-0.414
CN1C(C)(C)CCCC1(C)C [Pempidine tartrate]	-0.313
Nc1ccc(S(=O)(=O)NC(=O)c2ccccc2)cc1 [Sulfabenzamide]	-0.451
Cc1ccc(C)c(OCCCC(C)(C)C(=O)O)c1 [Gemfibrozil]	-0.635
CC(=O)CC(c1ccc([N+](=O)[O-])cc1)c1c(O)c2ccccc2oc1=O (configuration not stated) [Acenocoumarol]	-0.49
COc1cc([C@@H]2c3cc4c(cc3[C@@H](O[C@@H]3O[C@@H]5CO[C@@H](C)O[C@H]5[C@H](O)[C@H]3O)[C@H]3COC(=O)[C@H]23)OCO4)cc(OC)c1O [Etoposide]	-0.718
CN(Cc1cnc2nc(N)nc(N)c2n1)c1ccc(C(=O)N[C@@H](CCC(=O)O)C(=O)O)cc1 [Methotrexate]	-0.754
O=C1Cc2cc(CCN3CCN(c4nsc5ccccc45)CC3)c(Cl)cc2N1 [Ziprasidone  Hydrochloride]	0.571
CCc1ccc(CCOc2ccc(CC3SC(=O)NC3=O)cc2)nc1 (configuration not stated) [Pioglitazone]	-0.5
COC(=O)Nc1nc2cc([S+]([O-])c3ccccc3)ccc2[nH]1 (configuration not stated) [Oxfendazol]	-0.364
